# Assay outcomes deposited in PubChem by National Center for Advancing Translational Sciences (NCATS).
# PINK1 expr mod – A Quantitative High throughput Screen to Identify Chemical Modulators of PINK1 Expression; PINK1 immunofluorescence, high-content cytometry, 24 h; Potency, µM (top dose mostly 76.6 µM), for the others: at the top dose activation (PINK1 increase), most hits filed as activators; 0.2% of 410,000 active; active means well fitted activation curve with a large enough effect; inconclusive means small, poorly fitted or top-dose-only effect; cell line not stated here; further: % of control where 0% means no effect; nearly all actives have a fitted effect of over 65% in size
#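 Compound titrations (5 concentrations, 24 h) on a stable cell line; DMSO and CCCP controls. Endpoint: fixed-cell PINK1 immunofluorescence with mitochondrial, cell and nuclear markers, scanned by microplate cytometer.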
# KB-3-1 tox – qHTS assay for MDR1-selective chemotherapeutics: Primary screen using the parental adenocarcinoma cell KB-3-1 | KB-3-1 viability, CellTiter-Glo ATP luminescence, 72 h | Potency, µM (titrated, usually from 46.1 µM), hits mostly cytotoxic | 1.4% of 400,000 active | AID 1347075, 2019; further: on the % scale 0 is the no-effect control and ±100 the full control effect; nearly all actives have a fitted effect of over 60% in size
#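 72 h, 37 °C compound treatment of KB-3-1 parental cells; CellTiter-Glo added, 10 min, luminescence read. Data corrected against DMSO-only plates and normalized before curve fitting.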
# SW480 rereplic – A quantitative high throughput screen for small molecules that induce DNA re-replication in SW480 colon adenocarcinoma cells; 1.8% of 340,000 active; Potency, µM (highest dose often 46.1 µM), for the others: at the highest dose re-replication activation, hits mostly activators; SW480 DNA re-replication, Hoechst DNA content imaging, 48 h; AID 624297, 2012; further: % of control where 0% means no effect; nearly all actives have a fitted effect of over 55% in size
#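 Compounds, transferred as 23 nL by pin tool, were incubated with cells for 48 hr; DNA content per nucleus was then quantified by Hoechst staining and fluorescence plate imaging.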
# KB-V1 cytotox – qHTS assay for MDR1-selective chemotherapeutics: Primary screen using the drug-selected MDR subline cells KB-V1; Potency, µM (highest dose often 46.1 µM), actives largely listed as cytotoxic; 3.4% of 400,000 active; AID 1347076, 2019; KB-V1 MDR cells viability, CellTiter-Glo, 72 h; further: on the % scale 0 is the no-effect control and ±100 the full control effect; nearly all actives have a fitted effect of over 60% in size
#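 In this primary screen, KB-V1 cells overexpressing P-gp are incubated with library compounds (lowest to highest concentration) for 72 h at 37 degrees C before a luminescent ATP viability read.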
# MCF10A rereplic – A quantitative high throughput screen for small molecules that induce DNA re-replication in MCF 10a normal breast cells | MCF 10A DNA re-replication, Hoechst nuclear intensity, 48 h | Potency, µM (series often up to 46.1 µM), for inactives: at the highest dose activity, positive = re-replication, most hits filed as activators | 2.9% of 350,000 active; further: % of control where 0% means no effect; nearly all actives have a fitted effect of over 50% in size
# Starred values were filed as active, the others as inactive; i = inactive; ? = inconclusive; · = no result shown; [ ] = remark or other dose. The list is not random: actives were taken first. Their share in the collection is about 6.7%. Unless noted, the call rests on the fitted dose curve; in most records, active means well fitted curve in the direction sought with a large enough effect; inconclusive means small, poorly fitted or top-dose-only effect, or another doubt; inactive means no such curve, though single readings can be large; an effect the other way counts as inactive or inconclusive. Potency means the concentration at half of the fitted maximal effect.
SMILES,PINK1 expr mod,KB-3-1 tox,SW480 rereplic,KB-V1 cytotox,MCF10A rereplic
COCCn1c(SCc2ccccc2F)nc2c([nH]c3ccccc32)c1=O,0%,i,·,i,·
CCS(=O)(=O)N1CC(=O)N(c2cccc(Cl)c2C)C(C)(C(=O)NC2CCCCC2)C1 (configuration not stated),-1%,i,·,i,·
COc1c(C)cc(Br)cc1C(=O)Nc1ccccc1C,4%,i,-37%,i,1.5µM*
Cc1c(C(=O)NCc2nccs2)cnn1-c1ncc2c(n1)-c1ccccc1CC2,2%,·,·,·,·
COc1cc(/C=C2\NC(=O)NC2=O)cc(Br)c1OC,-1%,?,0%,5.8µM*,-15%
Cc1ccc(C)c(S(=O)(=O)N2CCCC2CNC(=O)C(=O)NCC2CCCO2)c1 (configuration not stated),3%,i,5.8µM*,i,27%
COc1cc2nc(NC3CCN(C)CC3)nc(N3CCCN(C)CC3)c2cc1OC,-1%,·,·,·,·
COc1ccc(NS(=O)(=O)c2cc3c4c(c2)CCN4C(=O)CC3)c(OC)c1,0%,i,1%,?,13%
COc1ccc(CSc2ccc(-c3nc4ccccn4c3NCc3ccccc3)cc2OC)cc1,-1%,?,?,?,23µM*
CN1CCN(c2cccc(Nc3nn4c(=O)c5ccccc5nc4s3)c2)CC1,·,i,·,i,·
O=c1c2ccccc2nc(N2CCN(c3cccc(Cl)c3)CC2)n1-c1ccccc1,2%,·,·,·,·
Nc1nc2ccccc2n1CCOc1ccc(F)cc1,1%,i,-8%,?,4%
CNc1ncnc(Sc2nc(N)nc3nc[nH]c23)c1[N+](=O)[O-],-1%,?,2.9µM*,1µM*,?
Clc1ccc(COn2c(-c3ccccc3)nc3ccccc32)cc1,-4%[38.3 µM],?,?,?,21µM*
O=C(CC1Sc2ccccc2NC1=O)Nc1ccccc1[N+](=O)[O-] (configuration not stated),1%,i,5%,16µM*,9%
CCCc1nnc(NC(=O)Cc2coc3ccc(C(C)C)cc23)s1,1%,i,·,i,·
COC(=O)N/N=C/c1c(C)c(C(=O)c2ccc(F)cc2)n2ccccc12,6%,i,-28%,23µM*,?
Cc1ccc(C(=O)c2ccccc2C(=O)OCC(=O)NCCc2ccc(Cl)cc2Cl)cc1,4%,i,·,i,1%
COC(=O)c1c(NC(=O)c2ccccc2)sc(C(=O)c2ccccc2)c1C,-1%,?,2%,?,6.5µM*
CCOC(=O)c1cc2c(=O)n3ccccc3nc2n(CCCOC)c1=NC(C)=O,4%,i,?,i,?
CCNc1ccc(S(=O)(=O)N(C)C)cc1NCC(=O)Nc1ccccc1F,0%,i,-11%,i,0%
O=C(c1ccc(C(F)(F)F)cc1)N(Cc1cc2ccc(F)cc2nc1N1CCOCC1)C1CC1,0%,·,·,·,·
COc1ccc2oc(=O)c(C(=O)NCc3ccc(C)cc3)cc2c1,4%,i,-8%,i,11%
CC(=O)NC(c1ccccc1)c1nc(-c2cc(F)cc(F)c2)cs1 (configuration not stated),9%,i,·,i,·
CC(C)c1cccc(-c2ccc3c(c2)S(=O)(=O)c2cccc(C(=O)NCc4ccccc4Cl)c2C3=O)c1,19%,6.5µM*,-97%,i,?
